This is an account of results in PubChem BioAssay (EPA / NIEHS).

Test [1] in a line: ATG_TCF_b_cat_CIS: Attagene CIS-FACTORIAL HepG2 Assay for human T-Cell-Factor with beta-catenin (TCF/b-cat) (AID 2282965). The note with it: HepG2 TCF/beta-catenin cis-reporter transcription, actives raise or lower the signal. Put shortly:
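Measured: reporter mRNA in HepG2 transiently transfected with cis-promoter reporter units, 24 h after chemical addition. Fitting was bidirectional, DMSO as negative control.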

The nature of test [2]: ATG_TAL_CIS: Attagene CIS-FACTORIAL HepG2 Assay for human TAL Basal Promoter (AID 2282966).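 Further: background control endpoint measuring basal TAL promoter reporter mRNA not a specific factor.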 The note with it: HepG2 Attagene cis-factorial TAL promoter reporter; actives raise or lower the signal. Summed up: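 Readout: reporter mRNA, fluorescence by CE. System: HepG2, transient multi-reporter transfection, endogenous TF activity. Exposure: 24 h. Analysis: bidirectional, DMSO-normalized; background control.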

Test [3] can be described thus: ATG_TGFb_CIS: Attagene CIS-FACTORIAL HepG2 Assay for human Transforming Growth Factor (TGF) (AID 2282967). Conditions: HepG2 Attagene CIS TGFb reporter, mRNA transcription; actives raise or lower the signal. Put shortly: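 Transient MRTU transfection of HepG2 (FuGene 6). Dose 24 h. TriZol RNA, oligo(dT) RT, PCR, 6-FAM primer extension, HpaI cut, CE. Bidirectional fit, DMSO = baseline.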

The nature of test [4]: ATG_VDRE_CIS: Attagene CIS-FACTORIAL HepG2 Assay for human Vitamin D Receptor Element (VDRE) (AID 2282968). Conditions: HepG2 VDRE cis-reporter transcription, actives raise or lower the signal. Put shortly:
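Reporter mRNA induction, quantified by capillary electrophoresis of fluorescently labelled RT-PCR products, was read 24 h after dosing HepG2 cells carrying transiently transfected cis-regulated reporter units; gain or loss relative to DMSO.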

Test [5] concerns the target X-box-binding protein 1 (Homo sapiens) (UniProt P17861). In words: ATG_Xbp1_CIS: Attagene CIS-FACTORIAL HepG2 Assay for human X-box Binding Protein 1 (XBP1) (AID 2282972). Conditions: HepG2 XBP1 cis-element reporter, Attagene multiplex; actives raise or lower the signal. Summed up: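 After a 24-hour chemical exposure of HepG2 cells carrying cis-regulated reporters, reporter mRNA levels are assessed. Quantification uses RT-PCR, 6-FAM labelling and capillary electrophoresis. Gain- or loss-of-signal is fitted against DMSO.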

Test [6] can be described thus: ATG_GAL4_TRANS: Attagene TRANS-FACTORIAL HepG2 Assay for GAL4 (Internal Marker) (AID 2282976; active means hit-call score of the fitted dose curve at least 0.9, where 1 is the maximum). Conditions: HepG2 Attagene TRANS GAL4 internal marker reporter. Put shortly: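 Fluorescence from capillary electrophoresis of labelled RT-PCR products quantifies reporter mRNA induction after 24 h dosing of HepG2 cells carrying transfected GAL4-UAS reporter transcription units. Vehicle DMSO serves as baseline.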

In test [7] the target is Estrogen receptor (Homo sapiens) (UniProt P03372). Description: ATG_ERa_TRANS: Attagene TRANS-FACTORIAL HepG2 Assay for human Estrogen Receptor alpha (ERa) (AID 2282970; active means hit-call score of the fitted dose curve at least 0.9, where 1 is the maximum). Conditions: HepG2 Attagene TRANS ERa GAL4 reporter, mRNA. Summed up: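 Transactivation via ERa-Gal4 chimera in HepG2; 24 hour incubation; reporter mRNA detected by fluorescence RT-PCR and capillary electrophoresis.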

Test [8] is described as follows: ATG_M_19_TRANS: Attagene TRANS-FACTORIAL HepG2 Assay for M19 Transcription Factor (Internal Marker) (AID 2282974; active means hit-call score of the fitted dose curve at least 0.9, where 1 is the maximum). The note with it: HepG2 Attagene TRANS-FACTORIAL M19 internal marker reporter. Summed up: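 HepG2 cells transiently transfected with multiple GAL4-UAS reporter transcription units were exposed to chemicals for 24 h. Reporter mRNA was read by RT-PCR, 6-FAM primer extension, HpaI digestion and capillary electrophoresis; gain of signal fitted relative to DMSO.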

Test [9] concerns the target Steroid hormone receptor ERR1 (Homo sapiens) (UniProt P11474). Description: ATG_ERRa_TRANS: Attagene TRANS-FACTORIAL HepG2 Assay for human Estrogen-Related Receptor alpha (ERRa) (AID 2282971; active means hit-call score of the fitted dose curve at least 0.9, where 1 is the maximum). Conditions: HepG2 Attagene TRANS reporter, ERRa transactivation. Summed up:
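HepG2 cells were transiently transfected with multiple GAL4-UAS reporter units, then dosed with compound for 24 h. Total RNA was reverse-transcribed, reporter cDNA PCR-amplified and fluorescently labelled, and fragments resolved by capillary electrophoresis; induction was compared with DMSO.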

In test [10] the target is Nuclear receptor subfamily 1 group I member 3 (Homo sapiens) (UniProt Q14994). Description: ATG_CAR_TRANS: Attagene TRANS-FACTORIAL HepG2 Assay for human Constitutive Androstane Receptor (CAR) (AID 2282969; active means hit-call score of the fitted dose curve at least 0.9, where 1 is the maximum;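 further: activators raise reporter mRNA above DMSO so AC50 marks induction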). The note with it: HepG2 Attagene TRANS-FACTORIAL CAR reporter. Put shortly:
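Readout is reporter mRNA induction, quantified by fluorescent primer extension and capillary electrophoresis after RT-PCR. Cells were HepG2 transiently carrying chimeric NR-Gal4 constructs with GAL4-UAS reporters, treated for 24 h; activity scored upward from DMSO.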

Records with an inconclusive call do not appear. Activity calls are given as the source filed them. How the source made its calls, unless noted: active means hit-call score of the fitted dose curve at least 0.9, where 1 is the maximum; inactive means score below 0.9.

The AC50 is the concentration at which the activity in the assay is half-maximal.

Chain of X-box-binding protein 1 (Homo sapiens) (P17861 whole entry, looked up): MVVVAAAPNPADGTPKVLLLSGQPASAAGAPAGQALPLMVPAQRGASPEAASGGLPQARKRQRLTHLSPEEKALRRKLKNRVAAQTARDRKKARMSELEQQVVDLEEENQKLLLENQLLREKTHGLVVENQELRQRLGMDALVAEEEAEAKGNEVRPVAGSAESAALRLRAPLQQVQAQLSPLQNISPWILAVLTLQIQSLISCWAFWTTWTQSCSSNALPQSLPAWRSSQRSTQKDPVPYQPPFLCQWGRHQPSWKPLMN
Chain of Estrogen receptor (Homo sapiens) (P03372 whole entry, looked up, the tested form may be a part): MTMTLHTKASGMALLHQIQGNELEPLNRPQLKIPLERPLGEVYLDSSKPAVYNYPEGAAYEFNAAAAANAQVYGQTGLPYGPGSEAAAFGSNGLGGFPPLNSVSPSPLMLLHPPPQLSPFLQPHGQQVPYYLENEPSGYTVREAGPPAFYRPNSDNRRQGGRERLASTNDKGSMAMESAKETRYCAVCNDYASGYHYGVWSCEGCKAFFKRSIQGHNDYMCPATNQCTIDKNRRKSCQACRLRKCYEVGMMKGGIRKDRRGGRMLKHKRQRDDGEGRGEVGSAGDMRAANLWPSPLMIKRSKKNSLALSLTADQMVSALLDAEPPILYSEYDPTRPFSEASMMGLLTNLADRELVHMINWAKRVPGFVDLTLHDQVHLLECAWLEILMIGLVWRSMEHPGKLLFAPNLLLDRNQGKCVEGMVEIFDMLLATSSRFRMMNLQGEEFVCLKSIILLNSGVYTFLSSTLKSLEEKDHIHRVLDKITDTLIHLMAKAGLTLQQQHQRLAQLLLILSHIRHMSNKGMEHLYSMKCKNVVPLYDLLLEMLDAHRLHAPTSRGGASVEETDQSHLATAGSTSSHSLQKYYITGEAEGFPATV
Chain of Steroid hormone receptor ERR1 (Homo sapiens) (P11474 whole entry, looked up, the tested form may be a part): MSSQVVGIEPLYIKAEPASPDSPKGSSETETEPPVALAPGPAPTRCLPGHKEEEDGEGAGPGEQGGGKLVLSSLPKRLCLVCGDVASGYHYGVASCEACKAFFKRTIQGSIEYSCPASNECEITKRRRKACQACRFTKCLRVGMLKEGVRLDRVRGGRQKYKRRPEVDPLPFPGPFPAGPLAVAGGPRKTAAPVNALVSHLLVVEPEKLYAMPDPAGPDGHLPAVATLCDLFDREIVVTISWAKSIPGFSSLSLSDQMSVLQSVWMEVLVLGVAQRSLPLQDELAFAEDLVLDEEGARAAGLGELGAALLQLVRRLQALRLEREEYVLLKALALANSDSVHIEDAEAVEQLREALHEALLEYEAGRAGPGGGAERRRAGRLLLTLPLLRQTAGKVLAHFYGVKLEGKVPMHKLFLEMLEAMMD
Chain of Nuclear receptor subfamily 1 group I member 3 (Homo sapiens) (Q14994 whole entry, looked up, the tested form may be a part): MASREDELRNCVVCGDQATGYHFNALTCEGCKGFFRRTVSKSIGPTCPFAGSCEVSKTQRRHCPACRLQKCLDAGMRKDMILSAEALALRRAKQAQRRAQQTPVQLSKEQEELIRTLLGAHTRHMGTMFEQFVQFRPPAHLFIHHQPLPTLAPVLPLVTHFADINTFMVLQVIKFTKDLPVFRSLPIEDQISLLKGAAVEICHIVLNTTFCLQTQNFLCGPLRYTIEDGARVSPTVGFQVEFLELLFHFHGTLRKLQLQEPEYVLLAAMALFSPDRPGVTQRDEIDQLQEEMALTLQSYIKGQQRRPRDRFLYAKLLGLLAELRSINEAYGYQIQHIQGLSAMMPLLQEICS

Take `CO[Si](CCCOCC1CO1)(OC)OC` (configuration not stated): the compound was classed as inactive in [1], in [2], in test [3], in [4] and in test [5].

Regarding `CCOC(=O)C1CC(=O)C(=C(O)C2CC2)C(=O)C1` (configuration not stated), the compound was called inactive in test [1], in [2], in test [3], in test [4], in test [5] and in test [6].

`CCOCN(C(=O)CS(=O)(=O)O)c1c(C)cccc1CC`: the result in test [1], in test [2], in [3], in test [4], in [7] and in [5] was inactive. Besides, the outcome in [6] was inactive.

`O=C1C=CC(=O)N1c1ccc(Cc2ccc(N3C(=O)C=CC3=O)cc2)cc1`: the outcome in test [1], in test [4], in [8] and in test [6] was inactive. Moreover, the AC50 in [2] was 56.8 µM (active); in [3], 41.6 µM (active); in test [5], 42.6 µM (active).

On to `CCN(CC)c1ccc2c(c1)Oc1cc(N(CC)CC)ccc1C21OC(=O)c2ccccc21`, for which the AC50 in test [1] was 50 µM (active); in [4] it was 1.32 µM (active). Moreover, the result in test [2], in test [3], in test [7], in test [5] and in [6] was inactive.

Take `CC(=O)c1ccccc1N`: the compound was classed as inactive in [1], in [2], in test [3], in test [4], in test [5] and in test [6].

As to `C[Si](C)O[Si](C)C`, the result in [1], in [2], in [3], in [4], in test [5] and in test [8] was inactive. The call in test [6] was inactive.

Turning to `CCN(CC)c1ccc(C=O)c(O)c1`, the call in test [1], in test [2], in test [3], in test [7], in test [5] and in test [6] was inactive. For the same compound, the AC50 in test [4] was 32.5 µM (active).

`CCOC(OCC)OCC`: the result in test [1], in [2], in test [3], in [4], in test [5] and in test [6] was inactive.

For the compound `CC(=O)C=O`, the result in test [1], in test [2], in [3], in [4], in [5] and in [8] was inactive. For the same compound, in [6], the call was inactive.

Take `NC(=O)C(F)(F)C(F)(F)C(F)(F)C(F)F`: the compound was called inactive in test [1], in test [2], in test [3], in test [4], in [7] and in test [5]. The compound was classed as inactive in test [6].

On to `NC(=O)C(F)(F)C(F)(F)C(F)(F)F`, for which the compound was classed as inactive in test [1], in [2], in test [3], in [4] and in test [5].

On to `CCCCCCCC/C=C\CCCCCCCC(=O)OCC(O)CO` (configuration not stated), for which the outcome in test [1], in [2], in test [3], in test [4], in [9] and in test [5] was inactive. For the same compound, in test [6], the result was inactive.

As to `CCN=C1C=CC(=C(c2ccc(N(CC)CC)cc2)c2ccc(N(CC)CC)cc2)c2ccccc21`, the AC50 in test [1] was 0.885 µM (active); in [4] it was 1.15 µM (active); in test [5] it was 1.86 µM (active). The call in test [2], in [3], in [8] and in [6] was inactive.

Take `O=S(=O)(O)CCC(F)(F)C(F)(F)C(F)(F)C(F)(F)F`: the outcome in test [1], in [2], in test [3], in [4], in test [9] and in test [5] was inactive. In test [8], the compound was called inactive.

Take `O=c1cccc[nH]1`: the compound was called inactive in test [1], in test [2], in test [3], in test [4], in test [9] and in test [5]. The call in test [8] was inactive.

Regarding `F[Si-2](F)(F)(F)(F)F`, the compound was classed as inactive in [1], in test [2], in test [3], in test [4], in test [9] and in test [5].

As for `C=CC(=O)OCCC(F)(F)C(F)(F)C(F)(F)C(F)(F)F`, the call in test [1], in test [2], in [3], in test [4], in test [9] and in test [5] was inactive. Also, in [6], the result was inactive.

`OCC1CCCO1` (configuration not stated): the result in test [1], in test [2], in test [3], in test [4] and in [5] was inactive.

As for `O=C1c2c(O)ccc(Nc3ccc(CCO)cc3)c2C(=O)c2c([N+](=O)[O-])ccc(O)c21`, the result in test [1], in test [2], in [3], in [10], in test [7] and in test [5] was inactive.

Turning to `O=C(Cl)c1ccc(Cl)cc1Cl`, the compound was classed as inactive in test [1], in [2], in [3], in [4], in test [5] and in test [8].

Consider `CCC(C)CO` (configuration not stated), for which the compound was classed as inactive in [1], in [2], in test [3], in [4], in test [9] and in test [5]. Besides, in [8], the call was inactive.

In the case of `CC(C)(C)c1cc(CCC(=O)NCCCCCCNC(=O)CCc2cc(C(C)(C)C)c(O)c(C(C)(C)C)c2)cc(C(C)(C)C)c1O`, the call in test [1], in [2], in test [3], in [7], in test [5] and in test [6] was inactive. For the same compound, the AC50 in test [4] was 0.811 µM (active).

As to `NC(O)(C(F)(F)F)C(F)(F)F`, the compound was called inactive in test [1], in test [2], in test [3], in test [4], in test [5] and in test [6].

On to `CC(C)C(=O)OCc1ccccc1`, for which the compound was called inactive in test [1], in test [2], in test [3], in test [4], in test [5] and in test [8]. In addition, in test [6], the compound was classed as inactive.

In the case of `CC(C)OC(=O)COc1ccc(Cl)cc1Cl`, the result in test [1], in test [2], in [3], in [10], in test [7] and in test [5] was inactive. The compound was classed as inactive in test [6].

As for `c1ccc(C[P+](c2ccccc2)(c2ccccc2)c2ccccc2)cc1`, the call in [1], in test [2], in [3], in test [4], in [9] and in test [8] was inactive. Also, the compound was classed as inactive in [6]. The AC50 in test [5] was 53.4 µM (active).

Consider `CC(C)OC=O`, for which the result in test [1], in test [2], in [3], in test [4], in test [5] and in test [8] was inactive. Also, the compound was classed as inactive in test [6].

On to `O=c1[nH]cccc1O`, for which the result in test [1], in test [2], in test [3], in test [4], in test [9] and in test [5] was inactive. Besides, the outcome in test [8] and in test [6] was inactive.
